Reference: PubChem BioAssay (NCATS)
Several values for one entry are separate records, joined by “and”; a condition that tells them apart may be missing. Equal entries are not always repeated. A number with no mark means an inactive call. Inconclusive results are not listed. Where a call stands in place of a potency, no number is given. Activity calls are given as the source filed them. Unless noted, the call rests on the fitted dose curve; in most records, active means well fitted curve in the direction sought with a large enough effect; inconclusive means small, poorly fitted or top-dose-only effect, or another doubt; inactive means no such curve, though single readings can be large; an effect the other way counts as inactive or inconclusive.

How the values were obtained:
[1] = Cell Viability - HUV-EC-C (AID 542);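 further: cells exposed to compound for 40 hours; nearly all actives have a fitted effect of over 35% in size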
Method in brief: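 Luminescent ATP read-out (CellTiter-Glo, 20 min room temperature) after 40 hr compound treatment of HUV-EC-C cells at 37 °C. Concentration-response data fitted with the standard Hill equation to give AC50; tamoxifen and doxorubicin served as positive controls.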

[2] = Cellular Toxicity (caspase-3) HUV-EC-C (AID 656)
Method in brief: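 Luminescent Caspase-Glo 3/7 readout after 16 h, 37 °C compound exposure of HUV-EC-C endothelial cells, 1000 per well, complete medium. AC50 derived by Hill fitting, with DMSO as baseline and 100 uM tamoxifen as full activation.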

[3] = Cellular Toxicity (caspase-3) H-4-II-E (AID 663); conditions: Potency: caspase-3 activation;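 further: cells exposed to compound for 16 hr before readout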
Method in brief: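 H-4-II-E rat hepatoma, 1500 cells/well, 5 hr settle at 37 °C; compound 16 hr, 37 °C, complete medium; Caspase-Glo 3/7, 20 min RT; luminescence. DMSO = 0%, 100 uM tamoxifen = 100%; Hill-equation AC50.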

[4] = Cellular Toxicity (caspase-3) N2a (AID 665);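 further: compound exposure lasted 16 h at 37 °C before readout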
Method in brief: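 Luminescent Caspase-Glo 3/7 readout in N2a mouse neuroblastoma cells after 16 h compound exposure at 37 °C. Signal scaled to DMSO (basal) and 10 uM staurosporine (100%). Concentration-response fitted with Hill equation for AC50.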

[5] = Cellular Toxicity (caspase-3) NIH 3T3 (AID 666)
Method in brief: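 NIH 3T3, 1000 cells/well, 5 hr settle then 16 hr compound at 37°C; Caspase-Glo 3/7, 20 min RT, luminescence. DMSO = basal, 100 uM tamoxifen = 100%. Hill-equation AC50, qHTS.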

[6] = target: Cytochrome P450 3A4 (Homo sapiens) (UniProt P08684); test: qHTS Assay for Inhibitors and Substrates of Cytochrome P450 3A4 (AID 884); further: nearly all actives have a fitted effect of over 50% in size
Method in brief: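 Luminescent readout of luciferin produced by CYP3A4 (20 nM) dealkylation of Luciferin-PPXE, 25 uM (its KM). NADPH-driven reaction ran 60 min at RT after 10 min compound preincubation; data scaled to 57 uM ketoconazole as 100% inhibition.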

[7] = MultiTox-Fluor Cytotoxicity Assay - LYMP1-003 - Dead Cells (AID 961); further: nearly all actives have a fitted effect of over 70% in size
Method in brief: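 Dead-cell protease release, detected as bis-AAF-R110 fluorescence at 485/520 nm, was measured in LYMP1-003 cells after 16 h compound treatment at 37 C. AC50 values came from Hill-modeled qHTS curves normalized to DMSO (0%) and 15 uM tetraoctylammonium bromide (100%).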

[8] = MultiTox-Fluor Cytotoxicity Assay - LYMP1-003 - Live Cells (AID 962);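 further: cells exposed to compound for 16 hours at 37 °C; cytotoxic hits lower the live-cell protease signal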
Method in brief: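 Readout: live-cell fluorescence (Ex/Em=405/510) from GF-AFC cleavage after 60 min MultiTox-Fluor reagent at room temperature. Lymphoblastoid LYMP1-003 cells, 16 hr compound treatment, 37 C. Concentration-response fitted to standard Hill equation for AC50.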

[9] = Cell Viability - LYMP2-003 (AID 965);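 further: cells exposed to compounds for 24 h before reading; nearly all actives have a fitted effect of over 50% in size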
Method in brief: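 CellTiter-Glo luminescence quantified ATP loss after 24 h compound treatment of LYMP2-003 lymphoblastoid cells at 37 C. Titration series were fitted with the standard Hill equation to give AC50.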

[10] = target: Glucocorticoid receptor (Homo sapiens) (UniProt P04150); test: qHTS assay for small molecule antagonists of glucocorticoid receptor signaling (AID 588533; active means well fitted inhibition curve with a large enough effect in the signal ratio, with a control signal flat, not every such curve was filed as active; the % refers to the signal ratio)
Method in brief: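 Antagonist-mode qHTS: compound titrations added to GRE-bla HeLa cells, then dexamethasone 2 nM final; 18 h, 37 C. CCF4 FRET fluorescence normalized to dexamethasone and DMSO; IC50 from Hill fit.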

[11] = qHTS assay for small molecule agonists of the antioxidant response element (ARE) signaling pathway (AID 651741; active means well fitted activation curve with a large enough effect in the signal ratio; the % refers to the signal ratio; further: potency means the concentration at half of the fitted maximal effect)
Method in brief: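 HepG2 ARE-bla reporter cells, 2,000/well; 5 h settle at 37 C/5% CO2; compound pin transfer (23 nL, DMSO); 16 h at 37 C; LiveBLAzer B/G FRET substrate, 2 h RT; fluorescence intensity read.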

[12] = qHTS assay for small molecule activators of the nuclear factor-kappa B (NF-kB) signaling pathway (AID 651749; active means well fitted activation curve with a large enough effect in the signal ratio; the % refers to the signal ratio); conditions: NF-kB-bla ME-180 cells, beta-lactamase FRET ratio, 16 h; hits give high values
Method in brief: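 NF-kB-bla ME-180 cells, 2,000/well; 23 nL compound or DMSO pinned; 16 hr, 37C/5% CO2; beta-lactamase FRET read-out.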

[13] = target: Nuclear receptor ROR-gamma (Homo sapiens) (UniProt P51449); test: qHTS assay for small molecule antagonists of the retinoid-related orphan receptor gamma (ROR-gamma) signaling pathway (AID 651802);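 further: CHO cells with doxycycline-induced ROR-gamma expression; luciferase reporter luminescence driven by ROR response element; nearly all actives have a fitted effect of over 60% in size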
Method in brief: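 Luciferase read-out: ONE-Glo luminescence after 30 min at room temperature, following 16hr doxycycline induction at 37C, 5% CO2 of CHO cells with TET-inducible ROR and RORE-LUC reporter; decreased luminescence = reduced reporter activity.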

[14] = qHTS assay for small molecule activators of the human pregnane X receptor (PXR) signaling pathway (AID 720659; call rule not given here)
[15] = target: Estrogen receptor (Homo sapiens) (UniProt P03372); test: qHTS assay for small molecule antagonists of estrogen receptor alpha signaling (AID 588513; active means well fitted curve in the direction sought with a large enough effect in the signal ratio, with a control signal flat, not every such curve was filed as active; the % refers to the signal ratio)
Method in brief: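 Antagonist mode: inhibition of 0.5 nM 17-beta-estradiol-driven beta-lactamase reporter in HEK 293 ER-alpha-UAS-bla cells, 18 h at 37C, CCF4 readout after 2 h at RT. Normalised to estradiol and DMSO; titration fitted to Hill.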

[16] = target: Estrogen receptor (Homo sapiens) (UniProt P03372); test: qHTS assay for small molecule agonists of estrogen receptor alpha signaling (AID 588514; calls by dose curve; further: nearly all actives have a fitted effect of over 70% in size)
Method in brief: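 Read-out: CCF4 fluorescence from a beta-lactamase reporter in ER-alpha-UAS-bla HEK 293 cells after 18 hrs of compound exposure at 37 C. Normalized to 20 nM 17-beta-estradiol (100%) and DMSO (0%).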

[17] = target: Vitamin D3 receptor (Homo sapiens) (UniProt P11473); test: qHTS assay for small molecule antagonists of vitamin D receptor signaling (AID 588541; calls by dose curve;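 further: receptor activated by calcitriol during compound treatment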)
Method in brief: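 VDR-UAS-bla HEK293T cells in 2% charcoal-stripped FBS were stimulated with 1-alpha,25-dihydroxyvitamin D3 (3 nM final) plus compound for 16 h at 37 C. The beta-lactamase CCF4 readout was normalized to 50 nM agonist and DMSO, and Hill fits gave IC50.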

[18] = qHTS assay for cell viability of HEK293 cells (AID 743288); conditions: ATP luminescence (CellTiter-Glo), 18 h; max response: hits give low values; further: nearly all actives have a fitted effect of over 50% in size
Method in brief: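 Readout is luciferase-coupled ATP content (CellTiter-Glo luminescence, 30 min room temperature) as a measure of metabolically competent cells. Parental HEK293 cells were plated 5 h or more before compound addition, then treated 18 h at 37 C.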

[19] = Cell Viability - NIH 3T3 (AID 541); conditions: NIH 3T3 cell viability, qHTS; activity change, negative = cytotoxicity: at 92.2 µM (top of the series);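 further: cells exposed to compound for 40 hours; nearly all actives have a fitted effect of over 25% in size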
Method in brief: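 qHTS format; 40 hr compound exposure, 37 °C; CellTiter-Glo luminescence (cellular ATP) read-out after 20 min at RT. Decrease in ATP = cytotoxicity; AC50 from standard Hill fit.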

[20] = qHTS assay for small molecule agonists of the antioxidant response element (ARE) signaling pathway measured by Nrf2-dependant transcriptional activity - cell viability counter screen (AID 720653; active means well fitted curve in the direction sought with a large enough effect in the repeat runs; an effect the other way counts as inactive or inconclusive); conditions: ARE-bla HepG2 viability, CellTiter-Glo ATP luminescence, 16 h; max response: hits give low values
Method in brief: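 ARE-bla HepG2 cells treated with compounds for 16 h at 37C; this counter screen measures viability as intracellular ATP by CellTiter-Glo luminescence after 30 min at room temperature.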

Vitamin D3 receptor (Homo sapiens), sequence (P11473 whole entry, looked up): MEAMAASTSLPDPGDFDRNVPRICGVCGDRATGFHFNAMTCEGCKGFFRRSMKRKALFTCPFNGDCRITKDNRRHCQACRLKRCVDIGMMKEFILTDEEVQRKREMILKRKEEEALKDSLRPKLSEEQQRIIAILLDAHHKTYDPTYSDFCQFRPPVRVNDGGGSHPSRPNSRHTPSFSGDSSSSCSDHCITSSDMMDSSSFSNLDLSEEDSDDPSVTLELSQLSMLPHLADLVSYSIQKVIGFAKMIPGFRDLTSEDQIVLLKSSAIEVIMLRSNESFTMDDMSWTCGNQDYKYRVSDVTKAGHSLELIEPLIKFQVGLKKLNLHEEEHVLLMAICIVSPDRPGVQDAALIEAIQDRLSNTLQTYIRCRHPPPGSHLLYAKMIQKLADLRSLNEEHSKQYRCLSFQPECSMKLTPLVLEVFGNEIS
Estrogen receptor (Homo sapiens), sequence (P03372 whole entry, looked up): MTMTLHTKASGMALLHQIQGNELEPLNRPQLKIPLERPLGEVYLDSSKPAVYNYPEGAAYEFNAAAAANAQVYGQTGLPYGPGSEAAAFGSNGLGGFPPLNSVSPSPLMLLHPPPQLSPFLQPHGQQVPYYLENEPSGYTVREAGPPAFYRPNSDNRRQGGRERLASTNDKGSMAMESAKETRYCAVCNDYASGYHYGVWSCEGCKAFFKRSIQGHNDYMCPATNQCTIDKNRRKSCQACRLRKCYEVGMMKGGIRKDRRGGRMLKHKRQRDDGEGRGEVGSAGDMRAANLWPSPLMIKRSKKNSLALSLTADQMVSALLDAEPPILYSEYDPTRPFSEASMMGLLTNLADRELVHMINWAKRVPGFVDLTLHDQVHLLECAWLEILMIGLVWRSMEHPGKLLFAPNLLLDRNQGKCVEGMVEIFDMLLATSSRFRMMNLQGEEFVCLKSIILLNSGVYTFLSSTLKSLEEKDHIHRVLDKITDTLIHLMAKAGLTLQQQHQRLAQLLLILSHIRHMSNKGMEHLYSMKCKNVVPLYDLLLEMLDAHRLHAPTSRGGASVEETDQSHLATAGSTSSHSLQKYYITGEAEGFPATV
Cytochrome P450 3A4 (Homo sapiens), sequence (P08684 whole entry, looked up): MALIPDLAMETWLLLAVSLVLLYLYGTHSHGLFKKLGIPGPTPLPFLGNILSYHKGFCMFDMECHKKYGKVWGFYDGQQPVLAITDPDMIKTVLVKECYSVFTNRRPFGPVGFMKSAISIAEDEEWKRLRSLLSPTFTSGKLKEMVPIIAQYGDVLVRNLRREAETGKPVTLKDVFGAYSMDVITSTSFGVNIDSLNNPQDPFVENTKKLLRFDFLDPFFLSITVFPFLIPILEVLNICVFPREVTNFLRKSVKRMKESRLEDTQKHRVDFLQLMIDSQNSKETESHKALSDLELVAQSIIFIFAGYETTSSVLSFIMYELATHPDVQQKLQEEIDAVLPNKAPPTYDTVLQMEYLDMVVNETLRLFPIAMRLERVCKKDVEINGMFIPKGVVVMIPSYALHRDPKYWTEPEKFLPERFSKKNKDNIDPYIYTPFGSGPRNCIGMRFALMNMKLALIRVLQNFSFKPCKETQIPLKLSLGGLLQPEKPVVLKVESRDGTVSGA
Glucocorticoid receptor (Homo sapiens), sequence (P04150 whole entry, looked up): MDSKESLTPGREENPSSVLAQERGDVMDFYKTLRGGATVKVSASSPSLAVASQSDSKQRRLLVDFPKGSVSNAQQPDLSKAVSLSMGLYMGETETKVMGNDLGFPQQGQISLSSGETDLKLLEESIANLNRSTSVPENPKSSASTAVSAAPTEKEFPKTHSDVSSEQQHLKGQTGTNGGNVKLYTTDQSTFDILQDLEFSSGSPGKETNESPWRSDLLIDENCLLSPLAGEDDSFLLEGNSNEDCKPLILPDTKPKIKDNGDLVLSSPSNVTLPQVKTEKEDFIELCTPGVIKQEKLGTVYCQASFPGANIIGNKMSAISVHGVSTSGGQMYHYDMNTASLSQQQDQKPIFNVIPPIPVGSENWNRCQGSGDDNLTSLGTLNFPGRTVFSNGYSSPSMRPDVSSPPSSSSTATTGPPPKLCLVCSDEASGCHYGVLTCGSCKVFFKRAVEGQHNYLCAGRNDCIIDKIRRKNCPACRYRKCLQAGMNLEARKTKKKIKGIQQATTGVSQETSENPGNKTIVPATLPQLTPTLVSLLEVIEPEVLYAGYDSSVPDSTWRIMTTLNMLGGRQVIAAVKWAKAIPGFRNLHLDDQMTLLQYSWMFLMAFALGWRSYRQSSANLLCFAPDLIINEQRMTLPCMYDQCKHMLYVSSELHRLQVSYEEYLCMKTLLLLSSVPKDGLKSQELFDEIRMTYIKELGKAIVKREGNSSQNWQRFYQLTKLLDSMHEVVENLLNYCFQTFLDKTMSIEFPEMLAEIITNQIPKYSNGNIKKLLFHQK
Nuclear receptor ROR-gamma (Homo sapiens), sequence (P51449 whole entry, looked up): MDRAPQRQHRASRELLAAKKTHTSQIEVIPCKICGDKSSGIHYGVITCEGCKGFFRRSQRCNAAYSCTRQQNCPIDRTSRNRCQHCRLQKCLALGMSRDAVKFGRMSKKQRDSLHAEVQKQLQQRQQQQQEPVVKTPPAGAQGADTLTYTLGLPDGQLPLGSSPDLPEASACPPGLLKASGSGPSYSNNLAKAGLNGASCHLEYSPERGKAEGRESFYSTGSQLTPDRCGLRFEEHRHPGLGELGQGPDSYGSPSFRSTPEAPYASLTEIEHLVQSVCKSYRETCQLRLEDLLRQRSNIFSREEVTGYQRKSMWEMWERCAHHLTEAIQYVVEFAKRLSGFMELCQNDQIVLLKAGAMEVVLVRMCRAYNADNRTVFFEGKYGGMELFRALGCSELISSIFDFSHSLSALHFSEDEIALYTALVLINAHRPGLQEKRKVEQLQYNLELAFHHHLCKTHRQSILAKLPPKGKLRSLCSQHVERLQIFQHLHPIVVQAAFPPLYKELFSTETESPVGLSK

Row | Compound | Potency [1] | Potency [2] | Potency [3] | outcome [4] | outcome [5] | Potency [6] | Potency [7] | Potency [8] | Potency [9] | Potency [10] | Potency [11] | activation [12] | Potency [13] | outcome [14] | outcome [15] | Potency [16] | Potency [17] | max response [18] | activity change, negative = cytotoxicity [19] | max response [20]
1 | OCC(CO)(CBr)CBr | inactive | inactive | inactive | inactive | inactive | inactive | inactive | inactive | inactive | inactive | inactive | -1.02% and -1.55% | inactive | inactive |  |  |  |  |  | 
2 | COc1ccc(C)cc1N |  |  | inactive | inactive | inactive |  | inactive | inactive |  | inactive | inactive | -0.459% | inactive | inactive | inactive | inactive | inactive | -15% |  | 
3 | c1cc2c3c(c1)ccc1cccc(c13)C2 | inactive |  | inactive |  |  |  |  |  | inactive |  |  | -2.58% | inactive | inactive |  |  | inactive | 3.07% | -13.2% | -4.5%
4 | Cc1ccccc1OCC1CO1 (stereo not given) | inactive | inactive | inactive |  | inactive | inactive |  | inactive |  | inactive | inactive | -1.53% | inactive | inactive | inactive | inactive | inactive | -12.7% | -29.7% | 0.854%
5 | CCC(Cl)CC(Cl)C(Cl)C(Cl)C(Cl)C(C)Cl (stereo not given) | inactive | inactive |  | inactive | inactive | inactive | inactive | inactive | inactive |  | 66.8 µM (active) | 0.226% |  |  | inactive | inactive |  | 0.239% | -16.5% | -9.68%
6 | C=CC(C)(O)CCCC(C)CCCC(C)CCCC(C)C (stereo not given) |  | inactive |  |  | inactive |  |  | inactive |  |  | inactive | -0.414% |  | inactive | inactive | inactive | inactive | -8.32% | -10.5% | 0.618%
7 | CC(C)COC(=O)COc1cc(Cl)c(Cl)cc1Cl | inactive | inactive |  | inactive | inactive | inactive | inactive |  |  |  | 42.2 µM (active) | -1.07% | inactive | inactive | inactive | inactive |  | 6.88% | -0.53% | 7.92%
8 | COc1ccc([N+](=O)[O-])cc1N |  |  | inactive |  |  | inactive | inactive | inactive | inactive | inactive | 30.6 µM (active) | 2.19% and -0.307% | inactive | inactive | inactive | inactive | inactive | -2.82% and -3.03% | -29.6% | 
9 | CCOc1ccc2nc(N)sc2c1 | inactive | inactive | inactive | inactive |  |  | inactive | inactive | inactive | inactive |  | -0.893% |  |  | inactive | inactive |  | -4.83% | -15.3% | -3.62%
10 | O=C(O)c1ccc([N+](=O)[O-])cc1 |  | inactive | inactive | inactive | inactive | inactive |  |  | inactive | inactive | inactive | -1.53% and -0.205% | inactive | inactive |  |  | inactive |  | 3.22% | -7.35% and -20.8%
11 | CCc1ccc(C(c2ccc(CC)cc2)C(Cl)Cl)cc1 | inactive |  | inactive | inactive |  | inactive | inactive |  | inactive | inactive | 66.8 µM (active) |  |  |  | inactive | inactive | inactive |  | -11.4% | 
12 | O=CC(=O)c1ccccc1 | inactive |  |  |  | inactive | inactive |  | inactive | inactive | inactive |  | -1.11% |  | inactive | inactive | inactive | inactive | -4.94% |  | -2.84%
13 | CCCCNCC |  | inactive | inactive | inactive |  | inactive | inactive | inactive | inactive | inactive | inactive |  | inactive | inactive | inactive | inactive |  |  | -8.38% | 3.95%
14 | O=[N+]([O-])c1cccc(I)c1 | inactive | inactive | inactive |  | inactive | inactive |  |  | inactive | inactive | inactive | -0.0255% | inactive | inactive | inactive | inactive | inactive |  | -7.89% | 2.94%
15 | CCCC(=O)OC(=O)CCC | inactive | inactive | inactive | inactive | inactive | inactive | inactive | inactive | inactive |  | inactive | 0.205% and -0.934% | inactive | inactive |  |  |  |  |  | 
16 | C[Si](C)(C)Cl | inactive | inactive | inactive | inactive | inactive | inactive | inactive | inactive |  | inactive |  | 1.18% | inactive | inactive | inactive | inactive |  | -4.36% | -21.3% | 
